# Among all 71,000 compounds or so, about 65 (0.09%) were called active. Where a call stands in place of a potency, no number is given. The sample holds actives, similar compounds and a random draw of the others, so the mix is not that of the screen. A number with no mark means an inactive call. Calls come from the whole dose curve; as a rule, active = well fitted curve in the direction sought with a large enough effect; inconclusive = small, poorly fitted or top-dose-only effect; inactive = flat fitted curve, though single readings scatter.
# Molecular target: Beta-lactamase (Escherichia coli (strain K12)) (UniProt P00811)
# Sequence (P00811 whole entry, looked up): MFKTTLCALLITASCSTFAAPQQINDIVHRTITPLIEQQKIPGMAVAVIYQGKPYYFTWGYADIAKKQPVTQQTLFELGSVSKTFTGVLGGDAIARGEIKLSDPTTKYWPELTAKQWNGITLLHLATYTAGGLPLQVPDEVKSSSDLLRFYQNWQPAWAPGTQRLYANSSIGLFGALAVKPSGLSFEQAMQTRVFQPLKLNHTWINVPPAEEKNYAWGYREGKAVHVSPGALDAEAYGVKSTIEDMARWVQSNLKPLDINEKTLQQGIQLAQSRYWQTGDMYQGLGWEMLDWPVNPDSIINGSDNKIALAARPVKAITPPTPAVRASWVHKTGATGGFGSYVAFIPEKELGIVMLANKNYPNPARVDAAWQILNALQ
# Assay: Promiscuous and Specific Inhibitors of AmpC Beta-Lactamase (assay with detergent)
# Details: purified AmpC, nitrocefin hydrolysis with detergent; series mostly up to 28.7 µM
# Experimental: NIH Molecular Libraries Screening Centers Network [MLSCN]
# NIH Chemical Genomics Center [NCGC]
# PI Name: Shoichet, Brian K.
# This aggregation profiling approach exploits the sensitivity of aggregate formation to detergent. Inhibition of b-lactamase is measured in the presence and absence of 0.01% Triton X-100. This particular assay had the prescence of 0.01% Triton X-100. See Pubchem assay "Promiscuous and Specific Inhibitors of AmpC Beta-Lactamase (assay without detergent)" for related screen. Compounds that inhibit only in the absence of detergent are considered likely promiscuous aggregators.
# A screen of 1,030 compounds was performed in Brian Shoichet's lab in 96-well format. AmpC activity was measured by following the absorbance at 480 nm. Nitrocefin is a chromogenic substrate: while nitrocefin is yellow (lmax 390 nm), the product of its hydrolysis is red (lmax 486 nm, 17,000 M-1). AmpC beta lactamase was provided by Brian Shoichet and Brian Feng, UCSF.
# NCGC Assay Protocol Summary:
# 20 mM phosphate buffer, pH 7.0
# Triton X-100: No Detergent screen: 0.0001%, Detergent screen: 0.01%.
# Buffer in columns 3 and 4 as negative control (no enzyme).
# 5.3 nM AmpC in columns 1, 2, 5-48. Titration of UCSF compound 9 control (from 10 mM, then 1:2) pin-transferred to column 2. Column 1 is neutral (100% activity).
# Six uL of reagents were dispensed to 1536-well Greiner black clear bottom plates. Compounds and controls (23 nL) were transferred via Kalypsys PinTool. The plates were incubated for 15 min at room temperature, and then 2 uL of 800 uM solution of nitrocefin was added to start the reaction. The plates were immediately transferred to and read every 20 seconds for 4 min on ViewLux (Perkin-Elmer) High-throughput CCD imager using 480 nm absorbance protocol. During dispense, reagent bottles were kept submerged into 4 deg C water bath.
# Keywords: NIH Roadmap, MLSCN, MLI, MLSMR, qHTS, NCGC, AmpC Beta-Lactamase, Aggregation
# Potency is the fitted concentration of half-maximal effect.
Structure (SMILES),Potency,"activity change, negative = inhibition"
COc1ccc(C(=O)Nc2c(N)nc(SCC(=O)N3CCC(C)CC3)[nH]c2=O)cc1OC,,inactive
COc1ccc(OC)c(C2N(c3ccccn3)C(=O)C3CCCN32)c1 (stereo not given),,inactive
O=C(Nc1ccc(NC(=O)c2cccs2)cn1)c1ccco1,,inactive
COc1ccc(CCNC(=O)CSc2nc(C)nc3c2oc2ccccc23)cc1OC,,inactive
COC(=O)c1oc2ccc(Br)cc2c1NC(C)=O,,inactive
Clc1ccc(CSc2nnc([C@@H]3CCCN3)o2)cc1,,inactive
CC(C)(O/N=C(\C(=O)N[C@@H]1C(=O)N2C(C(=O)[O-])=C(C[n+]3ccccc3)CS[C@@H]12)c1csc(N)n1)C(=O)O,3.98 µM (active),
O=C1c2oc3ccc(Br)cc3c(=O)c2C(c2cccc(F)c2)N1CCO (stereo not given),,inactive
C=CCNC(=O)c1ccc(C)c(Br)c1,,inactive
COc1ccccc1OCCOc1ccc(/C=N/n2cnnc2)cc1,,inactive
COc1ccc(CCNc2ncnc3nc[nH]c23)cc1OC,,inactive
CC(=O)NC(Cc1ccc(F)cc1)C(=O)O (stereo not given),,inactive
Cc1ccc(C2(c3ccc(C)cc3)NC(=O)N(Cc3c(C)noc3C)C2=O)cc1,,inactive
O=C(NCc1ccco1)c1ccc(CS(=O)(=O)Cc2ccc(F)cc2)o1,,inactive
CSCCC(NC(N)=O)C(=O)N(C)CC(=O)Nc1ccc(C)cc1 (stereo not given),,inactive
Cc1cc(Br)ccc1NC(=O)C1CCCO1 (stereo not given),,inactive
Cc1ccccc1C(=O)NCCN=C1NS(=O)(=O)c2ccccc21,,inactive
O=C(C1CCC(C(=O)N2CCCC2)CC1)N1CCCC1 (stereo not given),,inactive
COCCCNC(=O)c1ccc(CNS(=O)(=O)c2ccc(NC(C)=O)cc2)cc1,,inactive
CC[C@@](O)(C(=O)O)c1cc2n(c(=O)c1CO)Cc1cc3ccccc3nc1-2,,-3.6% [at 5.75 µM]
Fc1ccccc1CCNc1nnnn1-c1ccccc1,,inactive
Clc1ccc(Nc2nc(-c3cccs3)cs2)nc1,,inactive
O=S(=O)(c1ccc(OCC(O)CN2CCN(c3ccccc3Cl)CC2)cc1)N1CCOCC1 (stereo not given),,inactive
CCCN(CCC)CCNC(=O)c1cc2c(C)nc3ccccc3c2o1,,inactive
COC(=O)c1sc(=S)n(-c2ccccc2)c1N,,inactive
O=C(CSc1nc2ccccc2o1)N1CCN(c2ccc(Cl)cc2)CC1,,inactive
O=C1c2oc3ccccc3c(=O)c2C(c2cccc(O)c2)N1c1ccccn1 (stereo not given),,inactive

Structure (SMILES),Potency,"activity change, negative = inhibition"
COc1ccccc1-n1nnnc1S(=O)(=O)Cc1ccc(Cl)cc1,,inactive
CCN(CC(=O)NC(C)C)C(=O)CCNC(=O)c1ccc(Cl)cc1,,inactive
COc1cccc(-n2c(Cc3cc(=O)[nH]c(=O)[nH]3)nnc2SCC(=O)Nc2ccccc2)c1,,inactive
O=C(c1cccc(S(=O)(=O)N2CCOCC2)c1)N1CCOCC1,,inactive
Cc1ccc2c(CSc3nncs3)cc(=O)oc2c1,,inactive
COC(=O)[C@@]1(Cc2ccc(OC)cc2)[C@H]2c3cc(C(=O)N4CCCC4)n(Cc4ccc(C(F)(F)F)nc4)c3C[C@H]2CN1C(=O)c1ccccc1,,inactive
CCOC(=O)c1ccc(N2C(=O)CC(N3CCC(C(=O)OCC)CC3)C2=O)cc1 (stereo not given),,inactive
O=C(CCCCn1c(=O)[nH]c2ccccc2c1=O)NCc1ccc2c(c1)OCO2,,inactive
O=c1c(-c2ccc(F)cc2)nc2cnc(N3CCOCC3)nc2n1-c1ccccc1,,inactive
CCC(=O)Nc1ccccc1N1CCN(S(C)(=O)=O)CC1,,inactive
CCCCSc1nnc(-c2ccc(NC(=O)CC)cc2)n1C,,inactive
Nc1nonc1-c1noc(-c2ccc(Br)o2)n1,,inactive
CCOC(=O)c1nnn(-c2nc(OC)nc(N(C)C)n2)c1-c1ccccc1,,inactive
CCOc1ccc(OCC)c(NC(=O)CSc2nnc(Cn3cnc4ccccc43)n2C)c1,,inactive
O=C(Nc1ccccc1F)c1cc(S(=O)(=O)N2CCCCC2)cs1,,inactive
CCOC(=O)N1CCN(C(=O)c2n[nH]c(=O)c3ccccc23)CC1,,inactive
O=C(CCn1c(=O)oc2ccccc21)Nc1ccon1,,inactive
COc1ccc(C)c(Cn2c(-c3nonc3N)nc3ccccc32)c1,,inactive
COc1ccc(-c2noc(COc3ccc(Cl)c(C)c3)n2)cc1,,inactive
COc1ccc(-c2nc3cnc(N(C)C)nc3n(Cc3cccs3)c2=O)cc1,,inactive
CC(C)c1ccc(NS(=O)(=O)c2cn(C)c(=O)n(C)c2=O)cc1,,inactive
CCn1c(NCCc2ccc(OC)c(OC)c2)nc2c1c(=O)n(C)c(=O)n2C,,inactive
Cc1ccc(F)cc1NC(=O)c1ccc2c(c1)OCO2,,inactive
COC(=O)CNS(=O)(=O)c1ccc(Cc2ccc(S(=O)(=O)NCC(=O)OC)cc2)cc1,,inactive
COc1ccccc1-c1nc(C(F)(F)F)c(OC)o1,,inactive
NCC[Se][Se]CCN,,-3% [at 5.75 µM]
C[C@H]1O[C@@H](CC(=O)O)Cc2c1c(O)c1c(O)cc(-c3cc(=O)c4c(=O)c5c(c(=O)c=4c3=O)C[C@H](CC(=O)O)O[C@@H]5C)c(O)c1c2O,,-3.2% [at 5.75 µM]

Structure (SMILES),Potency,"activity change, negative = inhibition"
O=C(CCCn1c(=O)oc2ccccc21)Nc1cccnc1,,inactive
Cc1ccc2cc3cc(C(=O)N4CCCCCC4)oc3nc2c1,,inactive
Cc1ccc(Cn2nnc3c(=O)n(CC(=O)N4CCCCC4)cnc32)cc1,,inactive
O=C1c2ccccc2C(Nc2ccc3c(c2)OCCO3)N1Cc1ccco1 (stereo not given),,inactive
Cn1nc(-c2ccc(Cl)cc2)c2cc(C(=O)NCc3ccco3)sc21,,inactive
CCCCOc1ccc(Cl)cc1CSc1nncn1N,,inactive
CC/C(=N\O)C(C)(C)/[N+]([O-])=C/c1ccc(Br)cc1,,inactive
COc1ccc(CCN2CNc3c(c(=O)n(C)c(=O)n3C)C2)cc1OC,,inactive
COc1cccc2sc(Nc3nc(C)c(C(C)=O)s3)nc12,,inactive
O=C1CCc2cc(S(=O)(=O)N3CCC(C(=O)NCc4ccccc4Cl)CC3)ccc2N1,,inactive
COC(=O)Cn1c(=NC(=O)CSCC(=O)Nc2cc(C)on2)sc2ccccc21,,inactive
CCCCOc1ccc(C(=O)NCc2ccco2)cc1,,inactive
c1csc(CN2CCN(Cc3cccs3)C2c2cccs2)c1,,inactive
O=S(=O)(Nc1ccc2nc(-c3ccco3)[nH]c2c1)c1ccccc1,,inactive
CC1CCN(Cc2nc3c(c(=O)n(C)c(=O)n3C)n2CCc2ccccc2)CC1,,inactive
COc1cc(C2C(C#N)=C(C)NC3=C2C(=O)CC(C)(C)C3)ccc1O (stereo not given),,inactive
O=C(C(NS(=O)(=O)c1cccc2nsnc12)c1ccccc1)N1CCN(c2ccccn2)CC1 (stereo not given),,inactive
COc1ccc2occ(C(=O)c3ccc(N=C(C)N(C)C)cc3)c2c1,,inactive
CC12CN(Cc3ccccc3)CC(C)(CN(Cc3ccccc3)C1)C2=NO,,inactive
CCCCc1nc2ccccc2c(NC(=O)CN2CCN(C)CC2)c1CCC,,inactive
Cc1ccc(CNC(=O)CN2CCN(Cc3ccc(Cl)cc3)C2=O)cc1,,inactive
COc1ccc2[nH]c(=O)c(CN(Cc3nnnn3CCc3ccccc3)CC3CCCO3)cc2c1 (stereo not given),,inactive
CC(C)c1cc(C(=O)O)on1,,inactive
CC(C)CCNC(=O)CN(C(=O)Cn1nnc(-c2ccc(F)cc2)n1)C1CCCC1,,inactive
CC(C)Cc1ccc(S(=O)(=O)N2CCN(C(=O)c3ccco3)CC2)cc1,,inactive
COC(=O)c1ccc(NC(=O)CSc2nnc(-c3ccncc3)n2C)cc1,,inactive
CCOC(=O)c1cc(-c2nnc(-c3cc(OC)c(OC)c(OC)c3)o2)c(C)nc1C,,inactive

Structure (SMILES),Potency,"activity change, negative = inhibition"
Cc1ccc(S(=O)(=O)N2CCOCC2)cc1C(=O)NCc1ccc(F)cc1,,inactive
Cc1cc(C(=O)O)ccc1[N+](=O)[O-],,inactive
Cc1ccsc1-c1nc(CSCC(=O)NCCN2CCCC2)c(C)o1,,inactive
CCCCCCCCCCCC(=O)O[C@H](CC(=O)O)C[N+](C)(C)C,,inactive
COC(=O)[C@@]1(Cc2ccccc2)[C@H]2c3cc(C(=O)N4CCCC4)n(Cc4ccc(C)o4)c3C[C@H]2CN1C(=O)c1ccccc1,,inactive
CCn1c(-c2cc(OC)ccc2OC)csc1=Nc1c(C)n(C)n(-c2ccccc2)c1=O,,inactive
COc1ccccc1-c1nnc(SCC(=O)Nc2cc(C)on2)o1,,inactive
CCC(=O)Nc1ccc2c(c1)nc(CCN1CCN(C)CC1)n2C,,inactive
O=C(c1ccccc1-c1ccccc1)N1CCOCC1,,inactive
CC(=NCc1ccco1)C1=C(O)c2ccccc2C1=O,,inactive
COc1cc(C2C(C(=O)Nc3ccc(F)cc3)=C(C)Nc3nc(CCCO)nn32)cc(OC)c1OC (stereo not given),,inactive
CO[C@@H]1/C=C\O[C@]2(C)Oc3c(C)c(O)c4c(O)c(c(CN(C)C)c(O)c4c3C2=O)NC(=O)/C(C)=C\C=C[C@@H](C)[C@@H](O)[C@H](C)[C@@H](O)[C@H](C)[C@H](OC(C)=O)[C@@H]1C,,-4.9% [at 5.75 µM]
CCOc1cc2[nH]c(=S)n(CCCN3CCCC3=O)c(=O)c2cc1OCC,,inactive
CCC(C)(C)n1nnnc1C(c1cccs1)N1CCN(c2nc3ccccc3s2)CC1 (stereo not given),,inactive
O=C(CS(=O)(=O)c1cn(Cc2cccc(F)c2)c2ccccc12)N1CCCCC1,,inactive
COCC(C)NC(=O)c1ccc(Cl)c(Cl)c1 (stereo not given),,inactive
CCn1c(=O)cc(SCC(=O)NCc2ccc3c(c2)OCO3)c2ccccc21,,inactive
N#Cc1c2c(c(N3CCN(CCO)CC3)n3c1nc1ccccc13)CCCC2,,inactive
CC(C)CC(=O)N=C1SC2CS(=O)(=O)CC2N1CCc1ccccc1 (stereo not given),,inactive
COc1cc(Br)cc(/C=N/c2ncn[nH]2)c1O,,inactive
COc1ccc(OCC(=O)N2CCN(C(=O)c3cccs3)CC2)cc1,,inactive
Cc1ccc(-c2ccc(=O)n(CC(=O)NCCCN3CCCCC3)n2)cc1,,inactive
C[C@@H](C(=O)Nc1ccc2ccccc2c1)[C@@H]1C[C@@]1(C)[C@@H](NC(=O)c1cccnc1)c1ccccc1,,inactive
CCOC(=O)C1C(=O)C=C(c2ccc(OC)cc2)CC1c1ccco1 (stereo not given),,inactive

# Reference: PubChem BioAssay AID584 (National Center for Advancing Translational Sciences (NCATS), 2007)
